About 7,900 targets were measured; listed, in parts, are those with a hit and a random draw of the rest. About 0.6% of all pairs of compound and target were hits.
compound: c1cn2cc(-c3ccc4cn[nH]c4c3)nc(Nc3ccc(N4CCOCC4)cc3)c2n1 [entospletinib]; test: log2 fold change, soluble protein after heating vs DMSO (PISA); higher = thermal stabilisation; K562 cells, 10 uM, 30 min; active = over 0.2 and 3.5 SD of the protein, either way, in both replicates (recomputed)
In short: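 Thermal stability values are relative to control samples and come from duplicates. They are expressed as log2 fold changes. For measurement, K562 cells (2×10^6 cells/mL) received 10 μM compound for 30 min, and aliquots were heated for 3 min over 48°C-58°C, pooled, and extracted at 4°C in PBS with 0.5% NP-40. Soluble protein, the supernatant after 21,000xg for 90 min, was quantified by TMTpro 16plex LC-MS/MS with equalised channel sums.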

Sequence of UniProt Q502W6 (Q502W6 whole entry, looked up): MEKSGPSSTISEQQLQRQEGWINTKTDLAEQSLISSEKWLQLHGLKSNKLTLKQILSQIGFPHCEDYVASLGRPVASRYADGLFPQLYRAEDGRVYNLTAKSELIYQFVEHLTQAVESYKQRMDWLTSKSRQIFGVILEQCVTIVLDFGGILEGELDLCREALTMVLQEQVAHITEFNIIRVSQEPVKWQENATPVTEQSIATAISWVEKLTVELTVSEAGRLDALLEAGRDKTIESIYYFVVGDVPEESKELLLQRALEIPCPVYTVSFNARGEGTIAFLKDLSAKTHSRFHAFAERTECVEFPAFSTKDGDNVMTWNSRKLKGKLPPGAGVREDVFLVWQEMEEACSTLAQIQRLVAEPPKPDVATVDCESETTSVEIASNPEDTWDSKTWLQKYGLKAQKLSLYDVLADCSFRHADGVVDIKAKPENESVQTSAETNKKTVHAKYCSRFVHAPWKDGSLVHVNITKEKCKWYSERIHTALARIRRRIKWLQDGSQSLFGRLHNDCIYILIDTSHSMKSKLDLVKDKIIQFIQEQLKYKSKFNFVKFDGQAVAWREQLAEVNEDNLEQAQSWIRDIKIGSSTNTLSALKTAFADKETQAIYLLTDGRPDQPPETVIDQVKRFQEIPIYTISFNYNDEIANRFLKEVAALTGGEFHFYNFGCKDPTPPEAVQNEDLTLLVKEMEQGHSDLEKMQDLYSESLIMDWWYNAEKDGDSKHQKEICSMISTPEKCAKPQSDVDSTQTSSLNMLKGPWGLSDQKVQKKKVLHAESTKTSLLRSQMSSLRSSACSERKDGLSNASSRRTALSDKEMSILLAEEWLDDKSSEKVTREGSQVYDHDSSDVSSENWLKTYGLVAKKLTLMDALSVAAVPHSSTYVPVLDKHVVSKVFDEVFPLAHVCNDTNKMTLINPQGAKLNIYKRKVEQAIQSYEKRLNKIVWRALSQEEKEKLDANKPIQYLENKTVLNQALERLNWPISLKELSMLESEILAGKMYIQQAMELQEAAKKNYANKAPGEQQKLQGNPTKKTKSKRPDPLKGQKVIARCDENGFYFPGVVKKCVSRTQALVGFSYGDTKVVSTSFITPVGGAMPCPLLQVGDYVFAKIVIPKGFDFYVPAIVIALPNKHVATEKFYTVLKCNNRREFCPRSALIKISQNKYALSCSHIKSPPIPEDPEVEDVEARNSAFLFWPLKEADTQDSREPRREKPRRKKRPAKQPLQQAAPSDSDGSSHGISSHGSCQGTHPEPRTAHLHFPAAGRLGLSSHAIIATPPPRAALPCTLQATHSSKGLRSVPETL
Sequence of UniProt Q8IWV8 (Q8IWV8 whole entry, looked up): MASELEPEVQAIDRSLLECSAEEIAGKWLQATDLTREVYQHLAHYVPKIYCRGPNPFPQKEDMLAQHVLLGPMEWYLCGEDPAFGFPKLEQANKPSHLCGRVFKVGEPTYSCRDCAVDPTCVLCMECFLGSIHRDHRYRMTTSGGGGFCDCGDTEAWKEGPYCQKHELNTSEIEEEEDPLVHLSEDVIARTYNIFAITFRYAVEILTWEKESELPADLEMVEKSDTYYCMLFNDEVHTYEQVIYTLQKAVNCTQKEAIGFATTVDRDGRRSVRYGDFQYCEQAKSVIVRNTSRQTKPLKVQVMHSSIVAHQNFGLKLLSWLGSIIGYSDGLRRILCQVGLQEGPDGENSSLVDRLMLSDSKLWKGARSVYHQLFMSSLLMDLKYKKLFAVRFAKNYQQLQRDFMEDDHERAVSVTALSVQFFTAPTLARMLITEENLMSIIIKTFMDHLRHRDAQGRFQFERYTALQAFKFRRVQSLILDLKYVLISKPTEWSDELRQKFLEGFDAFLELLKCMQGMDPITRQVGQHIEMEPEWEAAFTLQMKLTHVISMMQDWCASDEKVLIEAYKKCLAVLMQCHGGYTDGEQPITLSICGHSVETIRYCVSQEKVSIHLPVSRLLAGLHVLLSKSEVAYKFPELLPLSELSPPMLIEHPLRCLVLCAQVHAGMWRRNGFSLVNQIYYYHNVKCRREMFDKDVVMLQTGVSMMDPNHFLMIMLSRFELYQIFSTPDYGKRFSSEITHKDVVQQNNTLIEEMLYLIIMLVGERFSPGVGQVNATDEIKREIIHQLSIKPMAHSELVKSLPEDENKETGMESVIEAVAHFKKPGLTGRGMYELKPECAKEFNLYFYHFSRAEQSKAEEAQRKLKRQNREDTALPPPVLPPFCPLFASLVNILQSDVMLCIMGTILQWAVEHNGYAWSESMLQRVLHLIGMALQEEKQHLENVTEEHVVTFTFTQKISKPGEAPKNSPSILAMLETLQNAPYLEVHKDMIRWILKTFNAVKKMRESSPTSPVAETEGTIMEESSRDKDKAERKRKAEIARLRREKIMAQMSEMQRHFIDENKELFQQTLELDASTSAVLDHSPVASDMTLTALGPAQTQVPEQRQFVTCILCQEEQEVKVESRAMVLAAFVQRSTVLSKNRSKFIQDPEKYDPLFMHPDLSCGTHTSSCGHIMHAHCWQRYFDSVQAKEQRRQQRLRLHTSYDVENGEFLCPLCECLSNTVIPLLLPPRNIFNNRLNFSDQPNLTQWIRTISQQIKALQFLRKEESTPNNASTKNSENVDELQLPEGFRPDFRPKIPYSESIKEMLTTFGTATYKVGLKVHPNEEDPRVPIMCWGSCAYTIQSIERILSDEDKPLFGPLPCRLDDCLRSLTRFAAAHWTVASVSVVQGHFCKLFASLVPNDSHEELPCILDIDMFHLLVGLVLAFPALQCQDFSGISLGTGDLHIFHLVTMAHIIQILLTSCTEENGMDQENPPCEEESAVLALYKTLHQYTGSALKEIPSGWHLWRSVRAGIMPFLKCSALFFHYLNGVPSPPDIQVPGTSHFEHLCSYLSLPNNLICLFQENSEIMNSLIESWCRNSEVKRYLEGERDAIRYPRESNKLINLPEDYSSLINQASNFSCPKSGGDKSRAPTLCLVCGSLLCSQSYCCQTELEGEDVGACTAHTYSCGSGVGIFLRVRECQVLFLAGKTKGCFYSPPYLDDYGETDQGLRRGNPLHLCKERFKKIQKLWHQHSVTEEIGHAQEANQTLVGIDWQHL
Sequence of UniProt P98170 (P98170 whole entry, looked up): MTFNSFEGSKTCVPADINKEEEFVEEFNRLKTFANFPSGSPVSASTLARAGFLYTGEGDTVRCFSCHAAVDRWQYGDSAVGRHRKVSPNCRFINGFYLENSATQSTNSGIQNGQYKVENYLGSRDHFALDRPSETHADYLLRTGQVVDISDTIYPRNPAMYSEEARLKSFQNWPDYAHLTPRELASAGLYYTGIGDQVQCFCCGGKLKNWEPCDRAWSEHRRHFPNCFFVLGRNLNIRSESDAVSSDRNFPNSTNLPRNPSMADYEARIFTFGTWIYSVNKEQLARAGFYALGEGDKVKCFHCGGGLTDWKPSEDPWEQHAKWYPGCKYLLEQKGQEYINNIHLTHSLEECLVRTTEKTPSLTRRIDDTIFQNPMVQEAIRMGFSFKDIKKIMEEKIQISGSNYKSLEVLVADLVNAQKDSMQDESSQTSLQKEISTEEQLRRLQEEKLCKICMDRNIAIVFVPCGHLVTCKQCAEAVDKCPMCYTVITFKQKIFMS
Sequence of UniProt Q9UEU0 (Q9UEU0 whole entry, looked up): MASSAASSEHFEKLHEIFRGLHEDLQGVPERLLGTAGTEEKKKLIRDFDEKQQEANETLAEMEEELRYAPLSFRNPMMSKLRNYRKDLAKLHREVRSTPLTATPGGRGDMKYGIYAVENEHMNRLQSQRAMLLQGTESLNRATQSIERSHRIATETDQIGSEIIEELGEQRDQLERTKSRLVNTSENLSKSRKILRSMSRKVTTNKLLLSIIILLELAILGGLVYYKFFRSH
Sequence of UniProt O14980 (O14980 whole entry, looked up): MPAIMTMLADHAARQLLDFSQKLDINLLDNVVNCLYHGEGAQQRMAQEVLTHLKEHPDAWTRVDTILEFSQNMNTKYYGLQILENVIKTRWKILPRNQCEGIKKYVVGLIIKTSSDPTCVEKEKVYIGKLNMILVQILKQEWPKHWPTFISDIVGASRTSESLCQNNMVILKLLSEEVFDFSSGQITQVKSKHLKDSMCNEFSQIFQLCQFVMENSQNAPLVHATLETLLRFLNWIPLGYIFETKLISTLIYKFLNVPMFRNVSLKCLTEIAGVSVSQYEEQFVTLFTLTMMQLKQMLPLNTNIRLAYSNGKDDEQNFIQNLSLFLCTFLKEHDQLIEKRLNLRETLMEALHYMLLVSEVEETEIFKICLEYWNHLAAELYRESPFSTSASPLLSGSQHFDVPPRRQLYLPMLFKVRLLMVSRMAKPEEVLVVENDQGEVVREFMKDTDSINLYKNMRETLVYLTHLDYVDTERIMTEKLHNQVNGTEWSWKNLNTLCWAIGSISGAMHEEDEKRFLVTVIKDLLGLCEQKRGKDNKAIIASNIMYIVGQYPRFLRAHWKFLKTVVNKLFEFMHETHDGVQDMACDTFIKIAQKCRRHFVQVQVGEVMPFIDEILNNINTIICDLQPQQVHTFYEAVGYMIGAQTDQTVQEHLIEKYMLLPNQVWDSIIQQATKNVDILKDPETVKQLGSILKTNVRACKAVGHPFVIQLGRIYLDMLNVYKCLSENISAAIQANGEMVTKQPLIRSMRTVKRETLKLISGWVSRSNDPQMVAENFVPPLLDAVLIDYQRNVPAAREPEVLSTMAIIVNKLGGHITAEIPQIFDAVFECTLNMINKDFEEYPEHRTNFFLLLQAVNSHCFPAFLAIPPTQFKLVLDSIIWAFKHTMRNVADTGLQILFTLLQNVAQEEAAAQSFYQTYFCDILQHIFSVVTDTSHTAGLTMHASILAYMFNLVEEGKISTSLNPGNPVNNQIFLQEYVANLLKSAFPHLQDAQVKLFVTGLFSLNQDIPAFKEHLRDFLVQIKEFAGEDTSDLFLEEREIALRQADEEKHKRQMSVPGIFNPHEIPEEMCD
Sequence of UniProt Q7Z7N9 (Q7Z7N9 whole entry, looked up): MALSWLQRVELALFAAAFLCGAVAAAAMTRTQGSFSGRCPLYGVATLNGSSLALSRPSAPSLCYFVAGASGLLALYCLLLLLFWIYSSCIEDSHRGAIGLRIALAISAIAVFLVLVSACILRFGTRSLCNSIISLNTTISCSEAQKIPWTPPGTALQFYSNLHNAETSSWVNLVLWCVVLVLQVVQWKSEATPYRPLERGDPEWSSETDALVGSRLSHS

log2 fold change, inactive:
VPS52 (UniProt Q8N1B4) 0.062
TUBAL3 (UniProt A6NHL2) -0.351
TRMT10A (UniProt Q8TBZ6) -0.055
VAMP7 (UniProt P51809) -0.032
TMEM179B (UniProt Q7Z7N9) 0.098
TRIM23 (UniProt P36406) -0.041
UBR2 (UniProt Q8IWV8) 0.029
UHRF1BP1L (UniProt A0JNW5) 0.012
TRIP10 isoform 2 (UniProt Q15642) 0.062
TYW1 (UniProt Q9NV66) 0.003
VWA3B isoform 6 (UniProt Q502W6) -0.237
TRIM44 (UniProt Q96DX7) 0.007
TXNL1 (UniProt O43396) 0.034
UBAP1 isoform 4 (UniProt Q9NZ09) 0.005
TRMT2A (UniProt Q8IZ69) 0.1
VTI1B (UniProt Q9UEU0) 0.082
U2AF2 (UniProt P26368) 0.107
USP7 (UniProt Q93009) -0.019
TMEM104 (UniProt Q8NE00) 0.001
XPO1 (UniProt O14980) -0.016
VARS2, A0A0G2JL52 -0.03
TSC2 (UniProt P49815) -0.17
XIAP (UniProt P98170) -0.066
